Data: PubChem BioAssay (NCATS)
“And” between values parts separate entries of the source, which are not always exact repeats. Identical values can stand only once. Records with an inconclusive call do not appear. The source made the active and inactive calls. Unless noted, the call rests on the fitted dose curve.

How the values were obtained:
[1] = biological target: Bile acid receptor (Homo sapiens) (UniProt Q96RI1); test: qHTS assay for small molecule agonists of farnesoid X receptor signaling (AID 588527); details: HEK293T FXR-UAS-bla, beta-lactamase ratio, 16 h; activation: stronger effect = higher value;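 further: series mostly up to about 77 µM; 0% = vehicle basal and 100% = reference agonist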
Summary of the method: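 Quantitative HTS used FXR-UAS-bla HEK293T cells with 16 h compound incubation at 37 C. EC50 values came from concentration-response curves normalized to chenodeoxycholic acid.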

[2] = biological target: Peroxisome proliferator-activated receptor delta (Homo sapiens) (UniProt Q03181); test: qHTS assay for small molecule agonists of peroxisome proliferator-activated receptor delta signaling (AID 588534);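 further: 0% = DMSO basal wells and 100% = positive control agonist at 10 µM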
Summary of the method: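 EC50 and efficacy values derive from Hill fits of a concentration series in a beta-lactamase reporter cell assay. Exposure is 18 hrs at 37 C, with CCF4 fluorescence as the readout.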

[3] = biological target: Peroxisome proliferator-activated receptor gamma (Homo sapiens) (UniProt P37231); test: qHTS assay for small molecule agonists of peroxisome proliferator-activated receptor gamma signaling (AID 588536; active means well fitted curve in the direction sought with a large enough effect in the signal ratio, with a control signal flat, not every such curve was filed as active; the % refers to the signal ratio;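 further: 0% = DMSO basal wells and 100% = rosiglitazone at 2 µM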)
Summary of the method: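 Using GeneBLAzer HEK293 cells, response was quantified by CCF4 fluorescence and normalized between basal DMSO (0%) and rosiglitazone 2 uM (100%); curves yielded half-maximal stimulation concentration and efficacy.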

[4] = biological target: Retinoic acid receptor RXR-alpha (Homo sapiens) (UniProt P19793); test: qHTS assay for small molecule agonists of retinoid X receptor alpha signaling (AID 588544);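 further: 0% = DMSO basal wells and 100% = reference agonist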
[5] = biological target: Cytochrome P450 3A4 (Homo sapiens) (UniProt P08684); test: qHTS Assay for Activators of Cytochrome P450 3A4 (AID 885; active means well fitted curve in the direction sought with a large enough effect; an effect the other way counts as inactive or inconclusive; further: nearly all actives have a fitted effect of over 65% in size)
Summary of the method: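 Using 20nM recombinant human CYP3A4 in potassium phosphate (200mM), substrate Luciferin-PPXE at 25uM, luminescent luciferin detection followed a 60-min RT NADPH reaction; data scaled to 57 uM ketoconazole.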

[6] = Cell Viability - LYMP2-003 (AID 965; active means well fitted curve in the direction sought with a large enough effect; an effect the other way counts as inactive or inconclusive;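 further: potency means the concentration at half of the fitted maximal effect; cells exposed to compounds for 24 h before reading; nearly all actives have a fitted effect of over 50% in size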)
Summary of the method: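 Seed 2500 lymphoblastoid cells/well; incubate 5 hr, 37 C; add compounds; incubate 24 hr, 37 C; add CellTiter-Glo, 30 min RT; read luminescence. AC50 from Hill fit.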

[7] = Cell Viability - LYMP2-005 (AID 967; active means well fitted curve in the direction sought with a large enough effect; an effect the other way counts as inactive or inconclusive;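 further: potency means the concentration at half of the fitted maximal effect; cells exposed to compound for 24 h at 37 °C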)
Summary of the method: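 Acute cytotoxicity is scored as a concentration-dependent drop in intracellular ATP in human lymphoblastoid LYMP2-005 cells after 24 h compound treatment. ATP is quantified by luciferase luminescence, and AC50 is derived by Hill-equation modelling.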

[8] = qHTS assay for small molecule activators of the p53 signaling pathway (AID 651743; active means well fitted activation curve with a large enough effect in the signal ratio, not every such curve was filed as active; the % refers to the signal ratio; further: potency means the concentration at half of the fitted maximal effect; on activation: series mostly up to about 92 µM; % of control where 0% means no effect); details: HCT-116 p53RE-bla, beta-lactamase FRET ratio, 16 h; activation: stronger effect = higher value
Summary of the method: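 Reporter: beta-lactamase driven by p53 response elements, stably integrated in HCT-116 cells. Cells seeded at 4,000/well, 5 h preincubation, compound (DMSO) 16 h at 37 C; B/G FRET substrate 2 h RT; fluorescence intensity read.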

[9] = qHTS assay for small molecule activators of the nuclear factor-kappa B (NF-kB) signaling pathway (AID 651749; active means well fitted activation curve with a large enough effect in the signal ratio; the % refers to the signal ratio; further: series mostly up to about 77 µM; % of control where 0% means no effect); details: NF-kB-bla ME-180 cells, beta-lactamase FRET ratio, 16 h; activation: stronger effect = higher value
Summary of the method: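 NF-kB-bla ME-180 cells, 2,000/well; 23 nL compound or DMSO pinned; 16 hr, 37C/5% CO2; beta-lactamase FRET read-out.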

[10] = qHTS assay for environmental chemicals that activate the Aryl hydrocarbon Receptor (AhR) signaling pathway (AID 651777; active means well fitted curve in the direction sought with a large enough effect; an effect the other way counts as inactive or inconclusive; further: % of control where 0% means no effect; nearly all actives have a fitted effect of over 15% in size); details: 1A2-DRE human hepatoma cells, luciferase, 24 h; activation: stronger effect = higher value
Summary of the method: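 1A2-DRE human hepatoma reporter line; 1,200 cells/well; cmpd or DMSO 24 h, 37 C/5% CO2; One-Glo 30 min RT; luciferase lum.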

[11] = biological target: Peroxisome proliferator-activated receptor alpha (Homo sapiens) (UniProt Q07869); test: qHTS assay for small molecule agonists of the peroxisome proliferator-activated receptor alpha (PPARalpha) signaling pathway (AID 651778; active means well fitted curve in the direction sought with a large enough effect; an effect the other way counts as inactive or inconclusive; further: % of control where 0% means no effect); details: PathHunter PPARalpha complementation, chemiluminescence, 6 h; max response: stronger effect = higher value
Summary of the method: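 Enzyme-fragment complementation assay in which ligand-bound PPARalpha translocates and forms an active enzyme that generates chemiluminescence. Cells were plated overnight, exposed to compound for 6 hr at 37 C, and then given detection reagent for 60 min at room temperature.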

[12] = qHTS assay for cell viability of HEK293 cells (AID 743288; active means well fitted curve in the direction sought with a large enough effect; an effect the other way counts as inactive or inconclusive; further: on the % scale 0 is the no-effect control and ±100 the full control effect; nearly all actives have a fitted effect of over 50% in size); details: ATP luminescence (CellTiter-Glo), 18 h; max response: stronger effect = lower value
Summary of the method: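 Viable-cell counts were inferred from luciferase-based ATP content in HEK293 cells seeded at 2,000/well, pre-incubated ≥5 h, then dosed with DMSO-solubilised compounds for 18 h at 37 C.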

[13] = qHTS assay for small molecule antagonists of peroxisome proliferator-activated receptor delta signaling (AID 588535; active means well fitted inhibition curve with a large enough effect in the signal ratio, with a control signal flat, not every such curve was filed as active; the % refers to the signal ratio;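 on max response: cells co-treated with a PPAR-delta agonist as stimulator during compound exposure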); details: HEK293T PPARd-UAS-bla, beta-lactamase FRET ratio, 18 h; 460 nm channel
Summary of the method: (§1)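 Beta-lactamase reporter read-out (405 nm excitation, 460/530 nm emission) after CCF4 loading for 2 hrs at RT. HEK293T PPAR-delta-UAS-bla cells, 2% charcoal/dextran FBS, compounds for 18 hrs at 37 C. Hill fit gave IC50 and efficacy.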

[14] = biological target: Peroxisome proliferator-activated receptor delta (Homo sapiens) (UniProt Q03181); test: as above
Summary of the method: as §1

[15] = biological target: Vitamin D3 receptor (Homo sapiens) (UniProt P11473); test: qHTS assay for small molecule antagonists of vitamin D receptor signaling (AID 588541);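 further: receptor activated by calcitriol during compound treatment; series mostly up to about 77 µM; on the % scale 0 is the no-effect control and ±100 the full control effect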
Summary of the method: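 VDR-UAS-bla HEK293T cells in 2% charcoal-stripped FBS were stimulated with 1-alpha,25-dihydroxyvitamin D3 (3 nM final) plus compound for 16 h at 37 C. The beta-lactamase CCF4 readout was normalized to 50 nM agonist and DMSO, and Hill fits gave IC50.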

[16] = biological target: Thyroid hormone receptor beta (Homo sapiens) (UniProt P10828); test: qHTS assay for small molecule agonists of thyroid hormone receptor beta signaling (AID 588545)
Summary of the method: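 Agonist activity was read as beta-lactamase CCF4 fluorescence (405 ex, 460/530 em), scaled between DMSO (0%) and 10 nM T3 (100%), then Hill-fitted for EC50 and efficacy. HEK 293 TR-UAS-bla cells in 2% charcoal/dextran FBS medium were exposed 18 h at 37 C.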

[17] = qHTS assay for small molecule antagonists of retinoid X receptor alpha signaling (AID 588546; active means well fitted inhibition curve with a large enough effect in the signal ratio, with a control signal flat, not every such curve was filed as active; the % refers to the signal ratio; further: potency means the concentration at half of the fitted maximal effect;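 on max response: cells stimulated with 9-cis-retinoic acid as agonist; on the % scale 0 is the no-effect control and ±100 the full control effect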); details: HEK293T RXRa-UAS-bla, beta-lactamase ratio, antagonist mode; measured here: W530 green channel, cytotoxicity proxy
Summary of the method: (§2)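 Beta-lactamase reporter inhibition, read as CCF4 fluorescence ratio (ex 405, em 460/530 nm) after 2 h at RT. HEK293T UAS-bla cells, 2500/well, were stimulated with 9-cis-RA at 500 or 100 nM final alongside test compound for 18 h at 37 C.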

[18] = biological target: Retinoic acid receptor RXR-alpha (Homo sapiens) (UniProt P19793); test: as above; details: HEK293T RXRa-UAS-bla, beta-lactamase ratio, antagonist mode
Summary of the method: as §2

[19] = biological target: Thyroid hormone receptor beta (Homo sapiens) (UniProt P10828); test: qHTS assay for small molecule antagonists of thyroid hormone receptor beta signaling (AID 588547; active means well fitted inhibition curve with a large enough effect in the signal ratio, with a control signal flat, not every such curve was filed as active; the % refers to the signal ratio;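 further: cells stimulated with 0.4 nM T3 agonist during compound exposure; series mostly up to about 77 µM; on the % scale 0 is the no-effect control and ±100 the full control effect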); details: TR-UAS-bla HEK293, beta-lactamase ratio, antagonist mode, 18 h
Summary of the method: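 TR-UAS-bla GripTite HEK293 cells in 2% charcoal/dextran FBS medium; compounds 0.59 nM to 92 uM with T3 at 0.4nM final, 18 h at 37 C. Beta-lactamase read by CCF4 fluorescence (460/530 nm); Hill fits gave IC50 and efficacy.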

[20] = qHTS assay for small molecule agonists of the antioxidant response element (ARE) signaling pathway (AID 651741; active means well fitted activation curve with a large enough effect in the signal ratio; the % refers to the signal ratio; further: potency means the concentration at half of the fitted maximal effect)
Summary of the method: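 HepG2 ARE-bla reporter cells, 2,000/well; 5 h settle at 37 C/5% CO2; compound pin transfer (23 nL, DMSO); 16 h at 37 C; LiveBLAzer B/G FRET substrate, 2 h RT; fluorescence intensity read.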

[21] = qHTS assay for small molecule agonists of the antioxidant response element (ARE) signaling pathway measured by Nrf2-dependant transcriptional activity (AID 720636; active means well fitted curve in the direction sought with a large enough effect in the repeat runs; an effect the other way counts as inactive or inconclusive;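 further: HepG2 cells with an ARE-driven luciferase reporter; % of control where 0% means no effect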)
Summary of the method: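 Cells: ARE-luc HepG2 with Nrf2-responsive luciferase. Medium contained 1% dialyzed FBS. Compound exposure lasted 16 hr at 37 C and 5% CO2, followed by ONE-Glo luciferase detection.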

[22] = qHTS assay for small molecule agonists of the antioxidant response element (ARE) signaling pathway measured by Nrf2-dependant transcriptional activity - cell viability counter screen (AID 720653; active means well fitted curve in the direction sought with a large enough effect in the repeat runs; an effect the other way counts as inactive or inconclusive; further: on the % scale 0 is the no-effect control and ±100 the full control effect); details: ARE-bla HepG2 viability, CellTiter-Glo ATP luminescence, 16 h; max response: stronger effect = lower value
Summary of the method: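 ARE-bla HepG2 cells treated with compounds for 16 h at 37C; this counter screen measures viability as intracellular ATP by CellTiter-Glo luminescence after 30 min at room temperature.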

[23] = qHTS assay for cell viability of the p53RE-bla HCT-116 cell line (AID 743292; active means well fitted curve in the direction sought with a large enough effect; an effect the other way counts as inactive or inconclusive; further: on the % scale 0 is the no-effect control and ±100 the full control effect; nearly all actives have a fitted effect of over 55% in size)
Summary of the method: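 HCT-116 p53RE-bla cells seeded 4,000/well; 5 h at 37 C; compound (DMSO) added; 16 h at 37 C; CellTiter-Glo added, 30 min RT; luminescence read.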

Sequence of Bile acid receptor (Homo sapiens) (Q96RI1 whole entry, looked up): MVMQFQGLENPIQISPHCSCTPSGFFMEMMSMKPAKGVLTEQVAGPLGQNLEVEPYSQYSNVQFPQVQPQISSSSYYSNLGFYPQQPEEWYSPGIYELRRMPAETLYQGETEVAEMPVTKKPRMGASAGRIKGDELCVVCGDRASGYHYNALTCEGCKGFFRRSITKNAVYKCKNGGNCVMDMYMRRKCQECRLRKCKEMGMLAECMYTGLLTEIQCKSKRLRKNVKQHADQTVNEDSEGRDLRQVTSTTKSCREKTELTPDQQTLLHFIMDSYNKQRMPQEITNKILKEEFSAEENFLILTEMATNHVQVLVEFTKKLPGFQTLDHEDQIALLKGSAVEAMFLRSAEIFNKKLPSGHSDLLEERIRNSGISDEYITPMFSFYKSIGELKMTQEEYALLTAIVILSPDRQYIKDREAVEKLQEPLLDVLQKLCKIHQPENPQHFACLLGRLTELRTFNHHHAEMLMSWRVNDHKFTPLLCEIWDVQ
Sequence of Peroxisome proliferator-activated receptor delta (Homo sapiens) (Q03181 whole entry, looked up): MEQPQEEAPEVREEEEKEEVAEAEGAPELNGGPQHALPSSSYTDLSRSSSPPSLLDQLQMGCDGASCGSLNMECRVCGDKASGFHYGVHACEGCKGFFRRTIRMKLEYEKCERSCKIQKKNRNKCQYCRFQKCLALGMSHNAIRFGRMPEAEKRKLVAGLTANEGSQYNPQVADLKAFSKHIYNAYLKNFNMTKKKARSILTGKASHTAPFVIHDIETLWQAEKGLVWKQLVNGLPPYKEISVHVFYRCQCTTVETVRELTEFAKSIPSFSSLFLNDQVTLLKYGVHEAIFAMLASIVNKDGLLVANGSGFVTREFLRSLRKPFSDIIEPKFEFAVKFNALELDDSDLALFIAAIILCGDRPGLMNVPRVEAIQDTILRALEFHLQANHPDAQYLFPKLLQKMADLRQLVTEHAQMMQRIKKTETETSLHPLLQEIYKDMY
Sequence of Peroxisome proliferator-activated receptor gamma (Homo sapiens) (P37231 whole entry, looked up): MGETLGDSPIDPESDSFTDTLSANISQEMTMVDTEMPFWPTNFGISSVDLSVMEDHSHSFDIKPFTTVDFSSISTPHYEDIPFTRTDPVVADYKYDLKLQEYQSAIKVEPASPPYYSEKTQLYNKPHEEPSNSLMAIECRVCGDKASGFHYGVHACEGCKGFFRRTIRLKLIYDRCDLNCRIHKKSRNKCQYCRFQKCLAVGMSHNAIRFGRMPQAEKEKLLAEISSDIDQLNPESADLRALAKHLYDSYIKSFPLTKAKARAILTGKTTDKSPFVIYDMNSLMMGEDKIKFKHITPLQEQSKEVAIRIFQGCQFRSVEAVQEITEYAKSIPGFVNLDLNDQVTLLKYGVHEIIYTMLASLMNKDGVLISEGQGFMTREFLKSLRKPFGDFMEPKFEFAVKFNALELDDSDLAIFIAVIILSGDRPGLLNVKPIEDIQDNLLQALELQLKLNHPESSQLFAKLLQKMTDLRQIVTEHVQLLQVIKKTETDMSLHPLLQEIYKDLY
Sequence of Retinoic acid receptor RXR-alpha (Homo sapiens) (P19793 whole entry, looked up): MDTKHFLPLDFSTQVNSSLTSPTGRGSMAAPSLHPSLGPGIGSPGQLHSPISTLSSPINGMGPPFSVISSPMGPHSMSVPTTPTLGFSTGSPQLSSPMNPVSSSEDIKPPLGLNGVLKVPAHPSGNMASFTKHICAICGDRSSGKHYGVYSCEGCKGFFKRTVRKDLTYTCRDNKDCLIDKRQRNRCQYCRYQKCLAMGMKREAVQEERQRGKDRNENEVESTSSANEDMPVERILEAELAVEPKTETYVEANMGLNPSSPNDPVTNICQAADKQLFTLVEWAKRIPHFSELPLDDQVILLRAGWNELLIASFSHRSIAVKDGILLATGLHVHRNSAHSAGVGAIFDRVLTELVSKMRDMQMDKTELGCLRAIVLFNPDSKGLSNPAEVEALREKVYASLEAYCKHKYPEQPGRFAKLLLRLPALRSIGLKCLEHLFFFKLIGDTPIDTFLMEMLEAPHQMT
Sequence of Thyroid hormone receptor beta (Homo sapiens) (P10828 whole entry, looked up): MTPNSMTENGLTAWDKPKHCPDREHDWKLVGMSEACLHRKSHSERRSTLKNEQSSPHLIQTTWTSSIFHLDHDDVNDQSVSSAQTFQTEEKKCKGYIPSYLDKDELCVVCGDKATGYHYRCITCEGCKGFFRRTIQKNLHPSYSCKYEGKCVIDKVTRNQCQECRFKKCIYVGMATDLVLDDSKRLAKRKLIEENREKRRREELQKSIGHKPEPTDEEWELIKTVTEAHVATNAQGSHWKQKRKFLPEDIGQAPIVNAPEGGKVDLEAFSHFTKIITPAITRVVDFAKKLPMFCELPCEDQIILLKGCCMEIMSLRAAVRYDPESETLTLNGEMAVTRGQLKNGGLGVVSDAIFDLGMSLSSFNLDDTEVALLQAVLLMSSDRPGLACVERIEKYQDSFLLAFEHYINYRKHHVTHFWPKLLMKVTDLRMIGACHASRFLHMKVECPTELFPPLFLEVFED
Sequence of Peroxisome proliferator-activated receptor alpha (Homo sapiens) (Q07869 whole entry, looked up, the tested form may be a part): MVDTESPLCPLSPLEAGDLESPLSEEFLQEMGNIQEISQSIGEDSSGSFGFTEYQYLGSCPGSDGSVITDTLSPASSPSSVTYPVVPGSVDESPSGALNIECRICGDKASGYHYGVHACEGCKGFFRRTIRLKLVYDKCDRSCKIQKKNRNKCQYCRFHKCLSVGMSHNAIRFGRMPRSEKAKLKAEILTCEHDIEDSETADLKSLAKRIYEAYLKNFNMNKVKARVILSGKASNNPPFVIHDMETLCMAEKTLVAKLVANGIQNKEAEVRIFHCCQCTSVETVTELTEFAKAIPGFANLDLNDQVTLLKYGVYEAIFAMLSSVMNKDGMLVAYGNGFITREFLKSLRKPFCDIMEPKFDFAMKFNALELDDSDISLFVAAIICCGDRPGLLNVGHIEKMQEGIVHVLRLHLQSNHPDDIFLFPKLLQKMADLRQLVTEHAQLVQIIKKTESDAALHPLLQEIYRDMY
Sequence of Cytochrome P450 3A4 (Homo sapiens) (P08684 whole entry, looked up): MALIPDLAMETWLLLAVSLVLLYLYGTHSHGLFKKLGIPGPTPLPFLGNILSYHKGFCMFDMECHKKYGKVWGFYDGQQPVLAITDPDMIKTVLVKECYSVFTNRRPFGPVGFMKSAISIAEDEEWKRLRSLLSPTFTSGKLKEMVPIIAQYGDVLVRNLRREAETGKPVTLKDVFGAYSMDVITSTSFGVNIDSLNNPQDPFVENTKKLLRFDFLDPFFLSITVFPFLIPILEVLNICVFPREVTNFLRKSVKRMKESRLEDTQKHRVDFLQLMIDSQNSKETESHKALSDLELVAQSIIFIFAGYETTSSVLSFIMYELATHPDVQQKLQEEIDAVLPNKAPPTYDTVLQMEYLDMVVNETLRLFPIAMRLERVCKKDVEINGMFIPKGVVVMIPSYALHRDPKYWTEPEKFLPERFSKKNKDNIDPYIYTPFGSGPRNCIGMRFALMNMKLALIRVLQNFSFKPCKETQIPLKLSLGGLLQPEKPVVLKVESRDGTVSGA
Sequence of Vitamin D3 receptor (Homo sapiens) (P11473 whole entry, looked up): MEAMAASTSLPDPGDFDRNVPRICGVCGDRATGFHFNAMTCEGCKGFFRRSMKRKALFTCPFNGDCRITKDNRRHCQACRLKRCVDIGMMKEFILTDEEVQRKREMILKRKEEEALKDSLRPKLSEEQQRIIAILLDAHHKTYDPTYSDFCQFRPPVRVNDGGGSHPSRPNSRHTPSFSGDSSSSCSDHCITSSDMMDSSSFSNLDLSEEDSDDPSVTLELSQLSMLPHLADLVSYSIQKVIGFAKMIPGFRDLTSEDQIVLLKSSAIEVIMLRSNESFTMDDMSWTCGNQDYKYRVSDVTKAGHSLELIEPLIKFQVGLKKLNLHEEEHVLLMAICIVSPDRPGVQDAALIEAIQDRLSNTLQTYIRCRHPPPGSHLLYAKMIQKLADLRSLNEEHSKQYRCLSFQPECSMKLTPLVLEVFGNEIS

CCCCC
activation [1]: -0.0908% (inactive) | outcome [2]: inactive

CCOC(=O)C(C)Oc1ccc(Oc2nc3ccc(Cl)cc3o2)cc1 (stereo not drawn)
activation [1]: -3.02% (inactive) | Potency [3]: inactive

COc1ccccc1[N+](=O)[O-]
activation [1]: -1.25% (inactive) and -5.38% (inactive) | Potency [4]: inactive

Nc1ccc(-c2ccc(N)c(O)c2)cc1O
Potency [5]: inactive | Potency [6]: 50.1 µM (active) | Potency [7]: 50.1 µM (active) | activation [1]: -0.21% (inactive) | outcome [2]: inactive

COC(=O)c1cccc(C)c1S(=O)(=O)NC(=O)Nc1nc(OCC(F)(F)F)nc(N(C)C)n1
activation [1]: -2.17% (inactive) | outcome [2]: inactive

Cc1ccc(-c2c(Cl)nc(C#N)n2S(=O)(=O)N(C)C)cc1
activation [1]: 4.98% (inactive) | Potency [3]: inactive | Potency [8]: 28.2 µM (active) | activation [9]: 2.86% (inactive) | activation [10]: 12.8% (inactive) | max response [11]: 15.7% (inactive) | max response [12]: -15.9% (inactive)

CCOP(=S)(OCC)SCn1nnc2ccccc2c1=O
activation [1]: 3.29% (inactive) | outcome [2]: inactive | max response [13]: 7.16% | Potency [14]: inactive | Potency [3]: inactive | Potency [15]: inactive | Potency [16]: inactive | max response [17]: 30.8% | Potency [18]: 39.8 µM (active) | activity change % (negative = inhibition) [19]: -2.51% (inactive) | Potency [20]: 54.5 µM (active) | activation [8]: 2.43% (inactive) | activation [9]: -3.08% (inactive) | activation [10]: 6.1% (inactive) | max response [11]: -0.264% (inactive) | Potency [21]: inactive | max response [22]: -19.9% (inactive) | Potency [23]: inactive
